Source: PubChem BioAssay AID1159580 (chemical genetic matrix, 2015)
Among all 5,500 compounds or so, about 2,000 (36%) were called active. Another 18% or so got no clear call; they are omitted. No stated cut-off is given here; in the data, active means normalized growth mostly below about 0.91 (no sharp cut-off); inconclusive means no clear call, values can overlap the other calls; inactive means mostly above about 0.92. Some of the results follow.

Assay: chemical genetic growth profiling, strain panel (AID 1159580);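 further: tested at 20 µM; growth read once vehicle control cultures reached saturation at 30 °C; 1 = growth at the plate median or of vehicle wells; lower values mean less growth of the strain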
Settings: growth OD

Measured: normalized growth

CCCOc1ccc2nc(NC(=O)OC)[nH]c2c1
inactive: S. cerevisiae deletion strains, locus YJR075W, strain HOC1, active compounds read low 0.992 | S. cerevisiae deletion strains, locus YKL009W, strain mrt4, active compounds read low 0.99 | S. cerevisiae deletion strains, locus YKL068W, active compounds read low 0.995 | S. cerevisiae deletion strains, locus YKL085W, strain MDH1 (second series), active compounds read low 0.995 | S. cerevisiae deletion strains, locus YKL085W, strain MDH1, active compounds read low 0.995 | S. cerevisiae deletion strains, locus YKL160W, strain elf1, active compounds read low 1.02 | S. cerevisiae deletion strains, locus YKL190W, strain CNB1, active compounds read low 1.02 | S. cerevisiae deletion strains, locus YKR001C, strain vps1, active compounds read low 0.96 | S. cerevisiae deletion strains, locus YKR026C, strain gcn3, active compounds read low 1.02 | S. cerevisiae deletion strains, locus YKR091W, strain srl3, active compounds read low 1.01 | S. cerevisiae deletion strains, locus YLL001W, strain dnm1, active compounds read low 1.01 | S. cerevisiae deletion strains, locus YLL026W, active compounds read low 1.01 | S. cerevisiae deletion strains, locus YLL041C, strain sdh2, active compounds read low 1.01 | S. cerevisiae deletion strains, locus YLR027C, strain aat2, active compounds read low 1.01 | S. cerevisiae deletion strains, locus YLR039C, strain RIC1, active compounds read low 0.833 | S. cerevisiae deletion strains, locus YLR058C, strain SHM2, active compounds read low 0.99 | S. cerevisiae deletion strains, locus YLR102C, strain apc9, active compounds read low 0.981 | S. cerevisiae deletion strains, locus YLR113W, strain HOG1, active compounds read low 1.03 | S. cerevisiae deletion strains, locus YLR221C, strain rsa3, active compounds read low 1.01 | S. cerevisiae deletion strains, locus YLR258W, strain gsy2, active compounds read low 1.01 | S. cerevisiae deletion strains, locus YLR262C, strain YPT6 (second series), active compounds read low 0.955 | S. cerevisiae deletion strains, locus YLR262C, strain YPT6, active compounds read low 0.849 | S. cerevisiae deletion strains, locus YLR268W, strain sec22, active compounds read low 0.971 | S. cerevisiae deletion strains, locus YLR320W, strain mms22, active compounds read low 1.04 | S. cerevisiae deletion strains, locus YLR330W, strain CHS5, active compounds read low 0.989 | S. cerevisiae deletion strains, locus YLR342W, strain FKS1 (second series), active compounds read low 0.973 | S. cerevisiae deletion strains, locus YLR342W, strain FKS1, active compounds read low 1.03 | S. cerevisiae deletion strains, locus YLR357W, strain rsc2, active compounds read low 1.02 | S. cerevisiae deletion strains, locus YLR370C, strain arc18, active compounds read low 1.02 | S. cerevisiae deletion strains, locus YLR371W, strain rom2, active compounds read low 0.983 | S. cerevisiae deletion strains, locus YLR384C, strain iki3, active compounds read low 1.01 | S. cerevisiae deletion strains, locus YLR418C, strain cdc73, active compounds read low 0.878 | S. cerevisiae deletion strains, locus YML016C, strain PPZ1, active compounds read low 0.983 | S. cerevisiae deletion strains, locus YML032C, strain rad52, active compounds read low 0.982 | S. cerevisiae deletion strains, locus YML120C, strain ndi1, active compounds read low 1.02 | S. cerevisiae deletion strains, locus YMR058W, strain fet3, active compounds read low 1.01 | S. cerevisiae deletion strains, locus YMR078C, strain ctf18, active compounds read low 0.979 | S. cerevisiae deletion strains, locus YMR125W, strain sto1, active compounds read low 1.02 | S. cerevisiae deletion strains, locus YMR129W, active compounds read low 1.02 | S. cerevisiae deletion strains, locus YMR205C, strain PFK2, active compounds read low 1.03 | S. cerevisiae deletion strains, locus YMR223W, strain ubp8, active compounds read low 0.96 | S. cerevisiae deletion strains, locus YMR231W, strain pep5, active compounds read low 1.01 | S. cerevisiae deletion strains, locus YMR263W, strain SAP30, active compounds read low 0.989 | S. cerevisiae deletion strains, locus YMR307W, strain GAS1, active compounds read low 0.844 | S. cerevisiae deletion strains, locus YNL067W, strain RPL9B, active compounds read low 1.01 | S. cerevisiae deletion strains, locus YNL071W, strain lat1, active compounds read low 1.02 | S. cerevisiae deletion strains, locus YNL128W, strain TEP1, active compounds read low 0.975 | S. cerevisiae deletion strains, locus YNL183C, strain NPR1, active compounds read low 1.01 | S. cerevisiae deletion strains, locus YNL209W, strain ssb2, active compounds read low 1.02 | S. cerevisiae deletion strains, locus YNL233W, strain BNI4, active compounds read low 1.01 | S. cerevisiae deletion strains, locus YNL248C, strain rpa49, active compounds read low 1.02 | S. cerevisiae deletion strains, locus YNL250W, strain rad50, active compounds read low 0.98 | S. cerevisiae deletion strains, locus YNL271C, strain bni1, active compounds read low 0.986 | S. cerevisiae deletion strains, locus YNL298W, strain CLA4, active compounds read low 0.965 | S. cerevisiae deletion strains, locus YNL307C, strain MCK1, active compounds read low 0.972 | S. cerevisiae deletion strains, locus YNL322C, strain KRE1 (second series), active compounds read low 1 | S. cerevisiae deletion strains, locus YNL322C, strain KRE1, active compounds read low 1 | S. cerevisiae deletion strains, locus YNR049C, strain mso1, active compounds read low 1.01 | S. cerevisiae deletion strains, locus YNR052C, strain pop2, active compounds read low 0.977 | S. cerevisiae deletion strains, locus YOL006C, strain TOP1, active compounds read low 0.983 | S. cerevisiae deletion strains, locus YOL012C, strain htz1 0.822 | S. cerevisiae deletion strains, locus YOL147C, strain pex11, active compounds read low 0.975 | S. cerevisiae deletion strains, locus YOR001W, strain rrp6, active compounds read low 1.02 | S. cerevisiae deletion strains, locus YOR061W, strain CKA2, active compounds read low 0.992 | S. cerevisiae deletion strains, locus YOR069W, strain VPS5, active compounds read low 0.993 | S. cerevisiae deletion strains, locus YOR070C, strain gyp1, active compounds read low 1.01 | S. cerevisiae deletion strains, locus YOR080W, strain dia2, active compounds read low 1.02 | S. cerevisiae deletion strains, locus YOR083W, strain WHI5, active compounds read low 1.02 | S. cerevisiae deletion strains, locus YOR106W, strain vam3, active compounds read low 0.999 | S. cerevisiae deletion strains, locus YOR136W, strain idh2, active compounds read low 0.995 | S. cerevisiae deletion strains, locus YOR144C, strain elg1, active compounds read low 0.988 | S. cerevisiae deletion strains, locus YOR184W, strain ser1, active compounds read low 0.957 | S. cerevisiae deletion strains, locus YOR231W, strain MKK1, active compounds read low 1.07 | S. cerevisiae deletion strains, locus YOR265W, strain rbl2, active compounds read low 1.01 | S. cerevisiae deletion strains, locus YOR270C, strain vph1, active compounds read low 1.02 | S. cerevisiae deletion strains, locus YOR290C, strain snf2, active compounds read low 1.01 | S. cerevisiae deletion strains, locus YOR316C, strain cot1, active compounds read low 0.983 | S. cerevisiae deletion strains, locus YPL051W, strain arl3, active compounds read low 1.01 | S. cerevisiae deletion strains, locus YPL078C, strain atp4, active compounds read low 1.02 | S. cerevisiae deletion strains, locus YPL106C, strain sse1, active compounds read low 1.02 | S. cerevisiae deletion strains, locus YPL240C, strain hsp82, active compounds read low 1.01 | S. cerevisiae deletion strains, locus YPL256C, strain CLN2, active compounds read low 1.02 | S. cerevisiae deletion strains, locus YPR119W, strain clb2, active compounds read low 0.987 | S. cerevisiae deletion strains, locus YPR141C, strain kar3, active compounds read low 0.993 | S. cerevisiae deletion strains, locus YPR163C, strain tif3, active compounds read low 0.982 | S. cerevisiae deletion strains, locus YPR167C, strain met16, active compounds read low 0.977 | S. cerevisiae deletion strains, strain wtn01, active compounds read low 0.967 | S. cerevisiae strains, strain wild type, active compounds read low 0.995
active: S. cerevisiae deletion strains, locus YML124C, strain tub3, active compounds read low 0.88 | S. cerevisiae deletion strains, locus YNL153C, strain GIM3, active compounds read low 0.438 | S. cerevisiae deletion strains, locus YPL241C, strain CIN2, active compounds read low 0.606
